“And” between values parts separate entries of the source, which are not always exact repeats. Identical values can stand only once. Records with an inconclusive call do not appear. Some compounds were tested as several samples or in several runs, with calls that do not always agree. The source made the active and inactive calls. Unless noted, calls follow the shape of the dose curve; as a rule, active = well fitted curve in the direction sought with a large enough effect in the repeat runs; inconclusive = weak or mixed curves; inactive = no such curve, though single readings can be large; an effect the other way counts as inactive or inconclusive.
Assays:
[1] = target: Luciferin 4-monooxygenase (Photinus pyralis) (UniProt P08659); experiment: qHTS assay to identify small molecule inhibitors of firefly luciferase (AID 1224835); also: % is scaled to controls: 0 for no effect and ±100 for the full control effect; nearly all actives have a fitted effect of over 25% in size
Sequence of Luciferin 4-monooxygenase (Photinus pyralis) (P08659 whole entry, looked up): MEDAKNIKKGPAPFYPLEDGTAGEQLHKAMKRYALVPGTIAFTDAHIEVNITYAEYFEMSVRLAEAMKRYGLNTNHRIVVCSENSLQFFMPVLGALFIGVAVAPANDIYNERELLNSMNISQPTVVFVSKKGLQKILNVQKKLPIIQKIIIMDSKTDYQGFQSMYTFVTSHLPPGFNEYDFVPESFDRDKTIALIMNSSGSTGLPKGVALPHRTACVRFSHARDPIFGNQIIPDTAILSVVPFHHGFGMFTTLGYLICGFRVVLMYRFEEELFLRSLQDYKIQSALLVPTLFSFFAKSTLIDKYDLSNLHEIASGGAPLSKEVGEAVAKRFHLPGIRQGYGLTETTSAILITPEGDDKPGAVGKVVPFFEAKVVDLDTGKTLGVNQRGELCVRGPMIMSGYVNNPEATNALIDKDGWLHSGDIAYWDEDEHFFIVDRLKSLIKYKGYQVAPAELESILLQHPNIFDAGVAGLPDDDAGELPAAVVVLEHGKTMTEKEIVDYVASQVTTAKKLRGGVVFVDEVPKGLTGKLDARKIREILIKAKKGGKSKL
Summary of the method: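 Quantitative HTS format; KM concentrations of both substrates. Purified P. pyralis FLuc activity quantified from luminescence images.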

[2] = qHTS assay to identify small molecule agonists of the constitutive androstane receptor (CAR) signaling pathway - cell viability counter screen (AID 1224836); also: % is scaled to controls: 0 for no effect and ±100 for the full control effect; nearly all actives have a fitted effect of over 45% in size
Summary of the method: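 Using CellTiter-Fluor, viability of HepG2 cells harbouring hCAR and CYP2B6-2.2kb was measured following 23 h incubation with a 15-concentration compound series plus PK11195 (0.75 uM final).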

[3] = qHTS assay to identify small molecule antagonists of the constitutive androstane receptor (CAR) signaling pathway - cell viability counter screen (AID 1224837); also: % is scaled to controls: 0 for no effect and ±100 for the full control effect; nearly all actives have a fitted effect of over 45% in size
Summary of the method: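 Counter screen run in HepG2-CYP2B6-hCAR cells: 4 hr settle, compound titration (15 concentrations) with 50 nM CITCO, 23 hr at 37 C/5% CO2, CellTiter-Fluor fluorescence.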

[4] = target: Nuclear receptor subfamily 1 group I member 3 (Homo sapiens) (UniProt Q14994); experiment: qHTS assay to identify small molecule agonists of the constitutive androstane receptor (CAR) signaling pathway (AID 1224839); also: nearly all actives have a fitted effect of over 15% in size; also: potency is read from the fitted curve at half-maximal effect;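 as to activation: HepG2 cells stably carrying human CAR and a CYP2B6 luciferase reporter; % is scaled to controls: 0 for no effect and ±100 for the full control effect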
Sequence of Nuclear receptor subfamily 1 group I member 3 (Homo sapiens) (Q14994 whole entry, looked up): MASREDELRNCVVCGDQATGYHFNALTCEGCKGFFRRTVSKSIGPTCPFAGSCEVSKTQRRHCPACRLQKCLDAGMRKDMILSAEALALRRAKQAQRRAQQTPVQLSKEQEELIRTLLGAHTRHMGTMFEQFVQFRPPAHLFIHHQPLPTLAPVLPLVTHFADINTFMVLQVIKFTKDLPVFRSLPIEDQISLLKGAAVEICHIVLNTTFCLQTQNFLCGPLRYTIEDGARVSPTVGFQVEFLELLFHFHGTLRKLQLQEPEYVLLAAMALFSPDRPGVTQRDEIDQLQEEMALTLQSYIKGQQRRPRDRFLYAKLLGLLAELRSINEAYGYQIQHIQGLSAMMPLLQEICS
Summary of the method: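 Double-stable HepG2 cells (hCAR, CYP2B6-2.2kb) seeded 4 h before compound addition. Exposure 24 h with 0.75 uM PK11195 final. Luciferase detected by ONE-Glo.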

[5] = qHTS assay to identify small molecule antagonists of the estrogen related receptor signaling pathway with the pleiotropic PPARgamma coactivator (PGC) from Tox21 10K library - cell viability counter screen (AID 1224840; active = well fitted cell-killing curve with a large enough effect in the repeat runs, not every such curve was filed as active; also: nearly all actives have a fitted effect of over 40% in size; also: potency is read from the fitted curve at half-maximal effect)
Summary of the method: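 Following seeding of 2,000 PGC/ERR cells/well and 6 hours' incubation, test compounds were delivered in DMSO. The plates then sat 17.5 hours at 37 C before a fluorogenic live-cell protease reagent (CellTiter-Fluor) was read after 30 min.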

[6] = target: Thyrotropin receptor (Homo sapiens) (UniProt P16473); experiment: qHTS assay to identify small molecule agonists of the thyroid stimulating hormone receptor (TSHR) signaling pathway (AID 1224843; calls by dose curve; also: % is scaled to controls: 0 for no effect and ±100 for the full control effect; nearly all actives have a fitted effect of over 45% in size)
Sequence of Thyrotropin receptor (Homo sapiens) (P16473 whole entry, looked up): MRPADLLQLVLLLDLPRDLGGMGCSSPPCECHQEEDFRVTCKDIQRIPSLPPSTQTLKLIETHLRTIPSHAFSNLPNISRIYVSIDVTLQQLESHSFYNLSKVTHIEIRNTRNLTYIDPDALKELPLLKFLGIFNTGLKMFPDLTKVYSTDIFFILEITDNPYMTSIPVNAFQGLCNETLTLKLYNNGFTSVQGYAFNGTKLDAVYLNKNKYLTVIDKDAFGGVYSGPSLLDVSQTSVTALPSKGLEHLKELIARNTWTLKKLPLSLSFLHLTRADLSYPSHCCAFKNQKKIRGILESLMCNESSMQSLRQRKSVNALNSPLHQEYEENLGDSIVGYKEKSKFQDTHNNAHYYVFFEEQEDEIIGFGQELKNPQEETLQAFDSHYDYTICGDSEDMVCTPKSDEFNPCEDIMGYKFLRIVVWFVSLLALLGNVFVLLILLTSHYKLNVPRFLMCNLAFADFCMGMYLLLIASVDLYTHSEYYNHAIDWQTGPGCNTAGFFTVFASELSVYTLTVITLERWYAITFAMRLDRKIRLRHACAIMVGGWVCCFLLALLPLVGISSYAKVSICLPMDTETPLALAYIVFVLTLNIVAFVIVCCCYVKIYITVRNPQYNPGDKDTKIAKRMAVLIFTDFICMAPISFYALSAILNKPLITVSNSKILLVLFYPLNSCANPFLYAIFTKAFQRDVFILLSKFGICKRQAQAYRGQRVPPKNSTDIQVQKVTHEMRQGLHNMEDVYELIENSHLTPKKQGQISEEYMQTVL
Summary of the method: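 Cell line HEK293 with TSHR; density 800/well. Exposure 30 min RT. Readout HTRF cAMP (cAMP-d2/anti-cAMP-cryptate), 1 h RT before reading.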

[7] = qHTS assay to identify small molecule agonists of H2AX (AID 1224845; active = well fitted activation curve with a large enough effect in the signal ratio in the repeat runs, not every such curve was filed as active; the % refers to the signal ratio; also: potency is read from the fitted curve at half-maximal effect)
Summary of the method: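 Wild-type CHO-K1 cells plated overnight, then exposed 3 hr at 37C to compounds at 15 concentrations (0.76% DMSO). Lysed, then HTRF anti-pH2AX(S139)-cryptate/anti-H2AX-d2 detection after 24 hr at room temperature; emissions 665 and 620 nm.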

[8] = qHTS assay to identify small molecule agonists of H2AX - cell viability counter screen (AID 1224847; calls by dose curve; also: nearly all actives have a fitted effect of over 30% in size; also: potency is read from the fitted curve at half-maximal effect)
Summary of the method: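 Quantitative HTS viability measurement: CHO-K1 wild-type cells in serum (10% FBS) medium, short 3 hr drug exposure at 37C with 0.76% DMSO, CellTiter-Glo luminescent detection.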

[9] = qHTS RealTime-Glo MT Cell Viability Assay in HepG2 cells - 24 hour (AID 1224867); also: % is scaled to controls: 0 for no effect and ±100 for the full control effect; nearly all actives have a fitted effect of over 50% in size
Summary of the method: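 Real-time, nonlytic viability: 600 HepG2 cells/well mixed with NanoLuc enzyme plus prosubstrate; 5 h settle, compound (DMSO) added by pintool; luminescence monitored over 40 h at 37 C.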

[10] = qHTS RealTime-Glo MT Cell Viability Assay in HEK293 cells - 32 hour (AID 1224868); also: nearly all actives have a fitted effect of over 50% in size; also: potency is read from the fitted curve at half-maximal effect
Summary of the method: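 Cells + reagent dispensed (600 cells/well, HEK293) → 5 h at 37 C/5% CO2 → 23 nL compound in DMSO pinned → 40 h at 37 C → luminescence read at 0, 8, 16, 24, 32, 40 h.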

[11] = A CellTox Green Cytotoxicity Assay to monitor cytotoxicity in HEK293 cells - 0 hour (AID 1224869); also: % is scaled to controls: 0 for no effect and ±100 for the full control effect; nearly all actives have a fitted effect of over 50% in size
Summary of the method: (§1)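 Fluorescence intensity, read at 0, 8, 16, 24, 32 and 40 h of compound treatment, reflected dye binding to DNA of dead HEK293 cells; compounds (23 nL, DMSO) were added 5 h after plating cells with reagent.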

[12] = qHTS RealTime-Glo MT Cell Viability Assay in HepG2 cells - 40 hour (AID 1224870); also: % is scaled to controls: 0 for no effect and ±100 for the full control effect; nearly all actives have a fitted effect of over 50% in size
Summary of the method: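 HepG2 cells mixed with RealTime-Glo MT reagents (NanoLuc plus cell-permeant prosubstrate) were seeded at 600 cells/well, incubated 5 h at 37 C/5% CO2, then pinned with compounds in DMSO; nonlytic luminescence tracked viability during 40 h treatment.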

[13] = A CellTox Green Cytotoxicity Assay to monitor cytotoxicity in HEK293 cells - 40 hour (AID 1224871); also: nearly all actives have a fitted effect of over 45% in size; also: potency is read from the fitted curve at half-maximal effect
Summary of the method: as §1

[14] = target: Nuclear receptor subfamily 1 group I member 3 (Homo sapiens) (UniProt Q14994); experiment: qHTS assay to identify small molecule antagonists of the constitutive androstane receptor (CAR) signaling pathway (AID 1224838);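 also: HepG2 cells stably expressing hCAR with CYP2B6 luciferase reporter stimulated by CITCO; % is scaled to controls: 0 for no effect and ±100 for the full control effect; nearly all actives have a fitted effect of over 40% in size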
Summary of the method: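 Cell line: HepG2 double-stable for hCAR and CYP2B6-2.2kb reporter. Agonist: CITCO, 50 nM final. Compounds: 15 concentrations, 24 h, 37 C. Detection: ONE-Glo luminescence.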

[15] = qHTS assay to identify small molecule agonists of the hypoxia (HIF-1) signaling pathway - cell viability counter screen (AID 1224844; calls by dose curve; also: nearly all actives have a fitted effect of over 50% in size; also: potency is read from the fitted curve at half-maximal effect)
Summary of the method: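 Cells (HRE-bla ME-180, 2,000 per well) sat 5 hrs at 37C, got compound for 17 hrs, were read for CCF4-AM FRET, and were finally lysed with CellTiter-Glo for a 30 min room-temperature luminescence read.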

[16] = qHTS assay to identify small molecule agonists of the hypoxia (HIF-1) signaling pathway (AID 1224846; active = well fitted activation curve with a large enough effect in the signal ratio in the repeat runs, not every such curve was filed as active; the % refers to the signal ratio; also: % is scaled to controls: 0 for no effect and ±100 for the full control effect)
Summary of the method: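 A low-serum medium (0.5% dialyzed FBS) holding 2,000 HRE-bla ME-180 cells per well is preincubated for 5 hrs, dosed with compounds by pintool, and kept a further 17 hrs at 37C, 5% CO2 before CCF4-AM FRET detection of beta-lactamase.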

[17] = qHTS assay to identify small molecule antagonists of the estrogen related receptor (ERR) signaling pathway from Tox21 library (AID 1224848); also: nearly all actives have a fitted effect of over 50% in size; also: potency is read from the fitted curve at half-maximal effect
Summary of the method: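 Screening used an ERR reporter line supplied by NTP, exposed for 18 h at 37 C to library compounds delivered in DMSO. Signal was luciferase luminescence developed with ONE-Glo at room temperature for 30 min.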

[18] = qHTS assay to identify small molecule agonists of the estrogen related receptor (ERR) signaling pathway from Tox21 library (AID 1224849; calls by dose curve; also: % is scaled to controls: 0 for no effect and ±100 for the full control effect; nearly all actives have a fitted effect of over 15% in size); conditions: ERR reporter cell line, ONE-Glo luciferase, 18 h
Summary of the method: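 Screening used an NTP-provided ERR luciferase cell line. Compounds in DMSO were added 6 h after seeding and left 18 h at 37 C before a 30 min ONE-Glo step and luminescence reading.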

[19] = qHTS assay to identify small molecule antagonists of the estrogen related receptor signaling pathway with the pleiotropic PPARgamma coactivator (PGC) from Tox21 10K library (AID 1224841; call rule not given here)
Summary of the method: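 qHTS antagonist format: PGC/ERR cells, 2k/well, compound in DMSO by pin transfer after 6 h attachment, 18 h treatment at 37 C, One-Glo luminescence read at 30 min.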

CC1CCCNC1 (centres undefined)
inactive: Potency [1] | Potency [2] | Potency [3] | Potency [4] | Potency [5] | Potency [6] | Potency [7] | Potency [8] | Potency [9] | Potency [10] | Potency [11] | Potency [12] | Potency [13]

CCCCNc1c(C(=O)OCC)c(C)nc2c1cnn2CC
active: Potency [10] 21.3 µM
inactive: Potency [1] | Potency [2] | Potency [3] | Potency [14] | Potency [5] | Potency [6] | Potency [15] | Potency [7] | Potency [9] | Potency [11] | Potency [12] | Potency [13]

OCCCCl
inactive: Potency [1] | Potency [2] | Potency [3] | Potency [14] | Potency [4] | Potency [6] | Potency [15] | Potency [7] | outcome [16] | Potency [8] | Potency [17] | activity change, positive = activation ([18]; at 92.4 µM (top of the series) unless noted) -6.99% | Potency [9] | Potency [10] | Potency [11] | Potency [12] | Potency [13]

C=C(c1ccc(C(=O)O)cc1)c1cc2c(cc1C)C(C)(C)CCC2(C)C
inactive: Potency [1] | Potency [2] | Potency [3] | activity change, positive = activation ([18]; at 42.5 µM (top of the series)) -34.6% | activity change, positive = activation ([18]; at 92.4 µM (top of the series)) -63.5% | Potency [9] | Potency [10] | Potency [12]
30.9 µM (active) and inactive: Potency [13]
38.6 µM (active) and inactive: Potency [4]
101 µM (active) and inactive: Potency [8]
active: Potency [19] 21.7 µM | Potency [15] 15.5 µM and 16.9 µM | Potency [7] 89.8 µM | Potency [17] 21.7 µM and 23.7 µM
61.1 µM (active) and inactive: Potency [5]

Reference: PubChem BioAssay (Tox21)
